Here are results for 12 compounds from PubChem BioAssay (NCATS).

“And” between values parts separate entries of the source, which are not always exact repeats. Equal values may be shown once. Results filed as inconclusive are left out. The source made the active and inactive calls. Unless noted, calls follow the shape of the dose curve; as a rule, active = well fitted curve in the direction sought with a large enough effect; inconclusive = small, poorly fitted or top-dose-only effect, or another doubt; inactive = no such curve, though single readings can be large; an effect the other way counts as inactive or inconclusive.

The nature of assay [1]: Cell Viability - LYMP2-025 (AID 976).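 Also: plate controls were DMSO only for no effect and tetraoctylammonium bromide control for full effect.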 The gist of the method:
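Human lymphoblastoid LYMP2-025 cells, 2500/well, exposed 24 h at 37 C in complete medium in 1536-well qHTS. Viability as cellular ATP by CellTiter-Glo luminescence; AC50 from Hill fits of concentration-response data.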

Assay [2] can be described thus: Cell Viability - LYMP2-006 (AID 978). Also: % is scaled to controls: 0 for no effect and ±100 for the full control effect; nearly all actives have a fitted effect of over 60% in size. The gist of the method:
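Concentration-dependent loss of intracellular ATP in a human lymphoblastoid line after 24 hr treatment at 37 C was measured by CellTiter-Glo luminescence, with AC50 values obtained from standard Hill-equation modelling.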

A short description of assay [3]: Cell Viability - LYMP2-007 (AID 979).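 Also: cells exposed to compound for 24 h before reading; 0% = DMSO only and the negative end = 92 µM tetraoctylammonium bromide; nearly all actives have a fitted effect of over 60% in size.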 The gist of the method:
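Human lymphoblastoid LYMP2-007 cells (2500/well) preincubated 5 h at 37 C, then treated 24 h at 37 C in complete medium. Viability by CellTiter-Glo ATP luminescence after 30 min at room temperature; AC50 from Hill fits.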

Assay [4] can be described thus: Cell Viability - LYMP2-008 (AID 980). Also: % is scaled to controls: 0 for no effect and ±100 for the full control effect; nearly all actives have a fitted effect of over 60% in size. The gist of the method: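 LYMP2-008 lymphoblastoid cells (2500/well) plated 5 h, then treated 24 h at 37 C in complete medium. Viability read as intracellular ATP by CellTiter-Glo luminescence after 30 min at room temperature; AC50 from Hill fits.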
The nature of assay [5]: Cell Viability - LYMP2-010 (AID 981). Also: % is scaled to controls: 0 for no effect and ±100 for the full control effect; nearly all actives have a fitted effect of over 55% in size. The method in brief: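 Human lymphoblastoid LYMP2-010 cells (2500/well) treated 24 h at 37 C in complete medium; viability read as intracellular ATP by CellTiter-Glo luminescence. AC50 from Hill fits of concentration-response data; tetraoctylammonium bromide positive control.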
Assay [6] can be described thus: Cell Viability - LYMP2-012 (AID 982).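 Also: cellular ATP by luciferase luminescence where a drop means cytotoxicity; cells exposed to compound for one day before reading; 0% = DMSO only and full loss = 92 µM tetraoctylammonium bromide; nearly all actives have a fitted effect of over 55% in size.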
The nature of assay [7]: Cell Viability - LYMP2-014 (AID 983).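 Also: plate controls were DMSO only for no effect and 92 µM tetraoctylammonium bromide for full effect; nearly all actives have a fitted effect of over 50% in size.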 The method in brief:
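LYMP2-014 human lymphoblastoid cells, 2500/well, treated 24 h at 37 C in complete medium; viability by CellTiter-Glo ATP luminescence after 30 min at room temperature. AC50 from Hill fits of qHTS concentration-response; tetraoctylammonium bromide positive control.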

Assay [8] in a line: Cell Viability - LYMP2-016 (AID 984). Also: % is scaled to controls: 0 for no effect and ±100 for the full control effect; nearly all actives have a fitted effect of over 55% in size. The gist of the method: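 Acute toxicity in a Coriell human lymphoblastoid line is scored as loss of intracellular ATP over 24 h of treatment in complete medium. CellTiter-Glo signal is fitted across concentrations with the Hill equation to give AC50.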
A short description of assay [9]: Cell Viability - LYMP2-018 (AID 985).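 Also: compound exposure lasted 24 hr at 37 °C; plate controls were DMSO only for no effect and tetraoctylammonium bromide at 92 µM for full effect; nearly all actives have a fitted effect of over 50% in size.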 The method in brief:
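Human lymphoblastoid LYMP2-018 cells, 2500/well, settled 5 hr at 37 C then exposed to compound 24 hr at 37 C; intracellular ATP measured by CellTiter-Glo luminescence. AC50 from Hill-equation concentration-response fits.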

A short description of assay [10]: Cell Viability - LYMP2-020 (AID 986).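 Also: plate controls were DMSO only for no effect and tetraoctylammonium bromide at 92 µM for full effect; nearly all actives have a fitted effect of over 55% in size.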 The gist of the method: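 Human lymphoblastoid LYMP2-020 cells (2500/well) preincubated 5 h at 37 C, then treated 24 h at 37 C. Viability measured as intracellular ATP by CellTiter-Glo luminescence after 30 min at room temperature; AC50 from Hill fits.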
Assay [11] in a line: Cell Viability - LYMP2-022 (AID 987). The method in brief:
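LYMP2-022 lymphoblastoid cells (2500/well, complete medium) were treated with compounds for 24 hours at 37 C; intracellular ATP was then read by CellTiter-Glo luminescence after 30 min at room temperature. AC50 values were derived from Hill-equation fits.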

The nature of assay [12]: Cell Viability - LYMP2-024 (AID 988).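 Also: plate controls were DMSO only for no effect and 92 µM tetraoctylammonium bromide for full effect; nearly all actives have a fitted effect of over 60% in size.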 The gist of the method:
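Human lymphoblastoid LYMP2-024 cells (2500/well) rested 5 hr, then treated with compound for 24 hr at 37 C in complete medium. Viability was measured as intracellular ATP by CellTiter-Glo luminescence. AC50 values came from Hill-equation fits.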

Assay [13] addresses Alpha-galactosidase A (Homo sapiens) (UniProt P06280). The experiment in a line: Counterscreen for Glucocerebrosidase Inhibitors: qHTS Assay for Human alpha-Galactosidase at pH 4.5 (AID 992). Also: 0% is about no effect. The method in brief:
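Read-out is 4-methylumbelliferone fluorescence (365 nm excitation, 440 nm emission) after a pH 10 NaOH/glycine stop. Reactions held 2 nM enzyme and 80 uM substrate at pH 4.5 for 20 min at room temperature.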
A general note: Counterscreens check selectivity or assay interference.

A short description of assay [14]: Cell Viability - LYMP1-002 - Assay at 24 hr (AID 993). Also: % is scaled to controls: 0 for no effect and ±100 for the full control effect. The method in brief:
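Human lymphoblastoid LYMP1-002 cells (2500/well) treated 24 h at 37 °C; viability as intracellular ATP by CellTiter-Glo luminescence. Tetraoctylammonium bromide as positive control; AC50 from Hill-equation fits of qHTS concentration-response.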

Assay [15] in a line: Cell Viability - LYMP1-002 - Assay at 40 hr (AID 994). The method in brief:
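LYMP1-002 human lymphoblastoid cells (2500/well, complete medium) were treated with compounds for 40 hr at 37 C. Intracellular ATP was measured by CellTiter-Glo luminescence, and AC50 values came from Hill-equation fits of concentration-response data; tetraoctylammonium bromide was the positive control.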

Assay [16] addresses alpha-glucosidase (Oryza sativa, rice) (UniProt Q653V4). The experiment in a line: Counterscreen for Glucocerebrosidase Inhibitors: qHTS Assay for Rice alpha-Glucosidase at pH 5.0 (AID 997).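 Also: 0% = full activity with enzyme and -100% = basal without enzyme.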 The method in brief:
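Rice alpha-glucosidase (4 nM final) with 400 uM 4-methylumbelliferyl-alpha-D-glucopyranoside in citrate buffer pH 5.0, 20 min at room temperature, stopped at pH 10; fluorescence 365/440 nm, compounds 0.7 nM–77 uM, AC50 from Hill fits.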

Assay [17] can be described thus: qHTS Assay for Lipid Storage Modulators (AID 1519; calls by dose curve; as to activity change, negative = inhibition: % is scaled to controls: 0 for no effect and ±100 for the full control effect). Conditions: Drosophila S3 cells, BODIPY lipid droplet/cell ratio, laser cytometry, cells loaded with oleic acid. The method in brief:
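Cells seeded at 5,000 per well were treated with compounds over a concentration series and loaded with oleic acid (400 uM, as added). Lipid droplet fluorescence (488 nm excitation, 500-530 nm channel) was read by laser-scanning cytometry and normalized to 20 uM Triacsin C.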
Background: qHTS replaces the single test concentration by a dilution series.

The target in assay [18] is DNA repair nuclease/redox regulator APEX1 (Homo sapiens) (UniProt P27695). The experiment in a line: qHTS Validation Assay for Inhibitors of the Human Apurinic/apyrimidinic Endonuclease 1 (APE1) (AID 1705;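 also: TAMRA fluorescence gain over two minutes as APE1 cuts a quenched THF abasic duplex; % is scaled to controls: 0 for no effect and ±100 for the full control effect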). The method in brief:
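Endonuclease activity of human APE1 is followed as dequenching when the enzyme incises a tetrahydrofuran abasic site in a short duplex labelled 5'-TAMRA/3'-BHQ-2 (50 nM final), after 15 min enzyme–compound preincubation at room temperature.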

Assay [19] in a line: Counterscreen for APE1 Inhibitors: Fluorescent Dye Displacement Validation Assay (AID 1707).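 Also: plate controls were ThO with dsDNA and no compound for no effect and ThO without dsDNA for full effect.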 The method in brief: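 ThO 250 nM + dsDNA 50 nM (THF abasic site, 5'-TAMRA), Tris-HCl pH7.5/50mM NaCl/2 mM MgCl2/0.01% Tween-20; compounds pin-transferred; ex 480/em 540 nm endpoint. Neutral = no compound; no-DNA ThO wells = negative control.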
Setting [20] is: measured here: cell count channel max response.
[21] abbreviates: measured here: lipid channel max response.

Sequence of Alpha-galactosidase A (Homo sapiens) (P06280 whole entry, looked up): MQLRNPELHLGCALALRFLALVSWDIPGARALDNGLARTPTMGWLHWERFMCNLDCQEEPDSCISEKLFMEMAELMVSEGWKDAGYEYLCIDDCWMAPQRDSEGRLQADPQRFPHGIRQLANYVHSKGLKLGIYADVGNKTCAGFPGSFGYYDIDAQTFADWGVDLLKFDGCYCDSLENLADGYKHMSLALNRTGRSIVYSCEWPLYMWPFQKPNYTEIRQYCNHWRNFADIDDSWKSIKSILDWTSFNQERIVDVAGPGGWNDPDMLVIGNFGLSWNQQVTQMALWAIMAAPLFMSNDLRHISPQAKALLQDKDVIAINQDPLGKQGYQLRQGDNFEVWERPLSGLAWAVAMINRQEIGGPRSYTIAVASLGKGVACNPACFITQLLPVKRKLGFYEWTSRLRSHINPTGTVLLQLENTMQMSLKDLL
Sequence of DNA repair nuclease/redox regulator APEX1 (Homo sapiens) (P27695 whole entry, looked up): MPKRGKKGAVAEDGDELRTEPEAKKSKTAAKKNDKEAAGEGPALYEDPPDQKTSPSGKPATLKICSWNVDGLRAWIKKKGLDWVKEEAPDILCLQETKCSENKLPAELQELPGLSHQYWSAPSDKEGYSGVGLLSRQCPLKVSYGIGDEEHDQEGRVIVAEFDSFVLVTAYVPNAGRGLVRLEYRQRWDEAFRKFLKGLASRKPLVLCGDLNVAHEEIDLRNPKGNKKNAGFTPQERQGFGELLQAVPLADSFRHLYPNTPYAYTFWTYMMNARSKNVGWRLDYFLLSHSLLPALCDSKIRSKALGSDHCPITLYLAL

Turning to `Cc1cn([C@H]2C=C[C@@H](CO)O2)c(=O)[nH]c1=O`, the call in assay [1], in assay [2], in [3], in assay [4], in assay [5] and in assay [6] was inactive. Moreover, the compound was called inactive in assay [7], in assay [8], in assay [9], in [10], in [11] and in [12]. The compound was classed as inactive in assay [13], in [14] and in assay [16]. For the same compound, the Potency entry in assay [15], in assay [18] and in assay [19] was “inactive” throughout. For the same compound, the activity change, negative = inhibition in assay [17] (at 57.5 µM (top of the series)) was 1.52% (inactive). For the same compound, the max response was -10.8% in assay [17] (setting [20]) and -8.91% in assay [17] (setting [21]).

Consider `COc1ccccc1N1CCN(CC(O)COc2cccc3ccccc23)CC1` (configuration not stated), for which, in [17] (at 57.5 µM (top of the series)), the activity change, negative = inhibition is 0.0402% (inactive). For the same compound, the max response in [17] (setting [20]) is -17.8%; in [17] (setting [21]), -14.9%. Also, the Potency entry in assay [18] was “inactive”.

Regarding `Clc1ccccc1C(c1ccccc1)(c1ccccc1)n1ccnc1`, the compound was called inactive in assay [13] and in [16]. Also, the values for the activity change, negative = inhibition in [17] (at 25.7 µM (top of the series)) and in assay [17] (at 57.5 µM (top of the series)) were 2.04% (inactive) and 9.89% (inactive), respectively. The max response was -13.7% and 9.45% in assay [17] (setting [20]); -11.4% and 22.8% in [17] (setting [21]). For the same compound, the Potency result in assay [18] was “inactive”.

Consider `O=C(c1ccc(OCCN2CCCCC2)cc1)c1c(-c2ccc(O)cc2)sc2cc(O)ccc12`, for which the compound was classed as inactive in assay [13] and in [16]. Besides, the values for the activity change, negative = inhibition in assay [17] (at 25.7 µM (top of the series)) and in [17] (at 57.5 µM (top of the series)) were -1.98% (inactive) and 1.97% (inactive), respectively. The max response is -4.67% and -13.2% in assay [17] (setting [20]); -4.93% and -10.5% in assay [17] (setting [21]). Moreover, the Potency result in assay [18] is “inactive”.

For `NC(=O)OCC(COC(N)=O)c1ccccc1`, the compound was called inactive in [13] and in assay [16]. Besides, the activity change, negative = inhibition in assay [17] (at 57.5 µM (top of the series)) was -4.42% (inactive). Also, the results for the max response in assay [17] (setting [20]) and in [17] (setting [21]) were -0.783% and -3.41%, respectively. For the same compound, the Potency entry in assay [18] and in assay [19] was “inactive” each time.

Turning to `CN(C)CCCN1c2ccccc2CCc2ccc(Cl)cc21`, the compound was called inactive in [13] and in assay [16]. Also, the activity change, negative = inhibition was -2.54% (inactive) in [17] (at 25.7 µM (top of the series)) and 1.94% (inactive) in assay [17] (at 57.5 µM (top of the series)). Also, the max response in [17] (setting [20]) was -4.06% and 0.0678%; in [17] (setting [21]), -5.65% and 2.74%. Besides, the Potency entry in assay [18] was “inactive”.

`CN1C(C(=O)Nc2ccccn2)=C(O)c2ccccc2S1(=O)=O`: the call in assay [13] and in assay [16] was inactive. For the same compound, the activity change, negative = inhibition in assay [17] (at 25.7 µM (top of the series)) was -1.27% (inactive). In addition, the results for the max response in assay [17] (setting [20]) and in assay [17] (setting [21]) were -1.41% and -3.03%, respectively. In addition, the Potency result in assay [18] and in [19] was “inactive” each time.

In the case of `CN1CCN2c3ccccc3Cc3ccccc3C2C1` (configuration not stated), in [17] (at 57.5 µM (top of the series)), the activity change, negative = inhibition was 3.41% (inactive). For the same compound, the max response in assay [17] (setting [20]) stood at 10.1%; in assay [17] (setting [21]), 10.4%. Moreover, in assay [18], the Potency result is “inactive”.

As for `CCCNCC(O)COc1ccccc1C(=O)CCc1ccccc1` (configuration not stated), in [17] (at 57.5 µM (top of the series)), the activity change, negative = inhibition was 6.61% (inactive) and -1.46% (inactive). Moreover, the max response was 8.1% and 22.1% in assay [17] (setting [20]); 14% and 22.1% in assay [17] (setting [21]). Besides, the Potency entry in [18] is “inactive”.

As for `CC(C)(Oc1ccc(C2CC2(Cl)Cl)cc1)C(=O)O` (configuration not stated), the activity change, negative = inhibition in assay [17] (at 57.5 µM (top of the series)) was 1.98% (inactive). Moreover, the results for the max response in [17] (setting [20]) and in assay [17] (setting [21]) were -18.9% and -26.3%, respectively. Besides, the Potency entry in assay [18] was “inactive”.

Turning to `CN1CCN(CCCN2c3ccccc3Sc3ccc(Cl)cc32)CC1`, the result in [13] and in [16] was inactive. In addition, the values for the activity change, negative = inhibition in assay [17] (at 25.7 µM (top of the series)) and in assay [17] (at 57.5 µM (top of the series)) were -2.25% (inactive) and 2.24% (inactive), respectively. Besides, the max response was -2.79% and -1.33% in assay [17] (setting [20]); -5.2% and 2.08% in assay [17] (setting [21]). For the same compound, in [18], the Potency result is “inactive”.

Turning to `CN(C)CCOC(c1ccccc1)c1ccccc1`, the result in [13] and in assay [16] was inactive. Moreover, the activity change, negative = inhibition was -4.2% (inactive) in assay [17] (at 25.7 µM (top of the series)) and 0.806% (inactive) in assay [17] (at 57.5 µM (top of the series)). For the same compound, the max response is -10.1% and 40.8% in assay [17] (setting [20]); -13% and 41% in [17] (setting [21]). Also, the Potency result in assay [18] and in assay [19] was “inactive” in each case.
